High-throughput results: PubChem BioAssay, National Center for Advancing Translational Sciences (NCATS)
Rows were chosen to be rich in hits. Some 10% of all compounds tested hit in one or more screens of this group.
G9a block – inhibitors of human histone lysine methyltransferase G9a | G9a H3K9 monomethylation, AlphaScreen, 2 h | Potency, µM (highest dose often 102 µM), for the others: at the top dose activity, negative = inhibition, most hits filed as inhibitors | 8.8% of 350,000 active; also: % is scaled to controls: 0 for no effect and ±100 for the full control effect; nearly all actives have a fitted effect of over 75% in size
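Step 1: enzyme (final 20 nM) with compound, 15 min RT. Step 2: substrate peptide 500 nM and SAM 20 uM, 2 h RT. Step 3: anti-H3K9me1 antibody and AlphaScreen beads, 10 min, then plate read.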
BAZ2B inh – blocks human BAZ2B; Potency, µM (series often up to 114 µM), without a hit: top-dose activity change, negative = inhibition, actives largely listed as inhibitors; 4.4% of 360,000 active; AID 504333; Q9UIF8; AlphaScreen BAZ2B-H3K14Ac peptide displacement; also: % is scaled to controls: 0 for no effect and ±100 for the full control effect; nearly all actives have a fitted effect of over 60% in size
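AlphaScreen luminescence quantifies BAZ2B engagement of H3K14Ac peptide; the protein and biotinylated peptide are both at 50 nM final, buffer PBS pH 7.4 with 0.01% Tween-20, all steps at room temperature.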
JMJD2A Tudor inh – blocks the human JMJD2A Tudor domain | 4.4% of 390,000 active | O75164 | AlphaScreen JMJD2A-Tudor / H3K4me3 peptide binding | AID 504339 | Potency, µM (titrated, usually from 114 µM), for inactives: at the top dose activity change, negative = inhibition, usual class: inhibitors; also: % is scaled to controls: 0 for no effect and ±100 for the full control effect; nearly all actives have a fitted effect of over 50% in size
GLS inh – blocks human kidney-isoform glutaminase activity; O94925; GLS enzymatic activity, qHTS titration; Potency, µM (highest dose often 45.5 µM), for the others: top-dose activity change, negative = inhibition, hits mostly inhibitors; 0.21% of 410,000 active; AID 624170; also: % is scaled to controls: 0 for no effect and ±100 for the full control effect
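Read-out is an Amplex red fluorescence increase coupled through glutamate oxidase and HRP, measured before and after 30 min room-temperature incubation. hKGA is in 45 mM KH2PO4 (pH 8.2) with 0.02% Tween-20; glutamine added as 1mM solution.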
HP1b binding inh – HP1-beta chromodomain-methylated histone interaction inhibition; P83916; AlphaScreen HP1-beta / biotin-H3K9me3 peptide binding; Potency, µM (titrated, usually from 114 µM), inactives show top-dose activity change, negative = inhibition, actives largely listed as inhibitors; 0.56% of 390,000 active; also: nearly all actives have a fitted effect of over 70% in size
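AlphaScreen: HP1-beta (50 nM) preformed 30 min with biotin-H3(1-18)K9me3 peptide (50 nM) in PBS pH 7.4, 0.01% Tween-20. Compound added for 30 min at RT, then streptavidin donor/nickel chelate acceptor beads (10 ug/mL) for 30 min.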
Active calls of the source: *; ? = inconclusive; nt = no result given; [ ] = remark or other dose. Calls follow the shape of the dose curve; as a rule, active = well fitted curve in the direction sought with a large enough effect; inconclusive = small, poorly fitted or top-dose-only effect, or another doubt; inactive = no such curve, though single readings can be large; an effect the other way counts as inactive or inconclusive. Potency is read from the fitted curve at half-maximal effect.

SMILES | G9a block | BAZ2B inh | JMJD2A Tudor inh | GLS inh | HP1b binding inh
O=C(NNc1ccnc2cc(Cl)ccc12)C1CCCCC1 | 6% | -15% | -10% | ? | 4%
O=C(C1=CC=CN2CCS(=O)(=O)N=C12)N1CCN(c2cccc(Cl)c2)CC1 | 18%[12.7 µM] | -3% | -15% | -5% | 40%
O=C1CN(C(=O)COC(=O)CNC(=O)c2ccc(Br)o2)c2ccccc2N1 | 9% | -21% | -4% | -4% | 32%
CCn1c(=O)cc(C(=O)OC)sc1=Nc1ccc(F)c(F)c1 | ? | -37% | ? | -9% | 1%
NC(=O)C1CCN(c2csc3ccc(F)cc3c2=O)CC1 | 0%[59 µM] | -2% | -2% | 10% | 31%[57 µM]
Cc1cc(C(=O)OCC(=O)NCc2ccccc2Cl)c(C)o1 | 0% | nt | -17%[57.1 µM] | -7% | 47%
S=c1[nH]c2cnccc2n1Cc1ccccc1 | 7.1µM* | -18% | 18µM* | -1% | 11%
CC(C)(C)c1ccc(/C=N/NC(=S)NCc2ccccc2)cc1 | 24%[59 µM] | 0% | -14% | 2% | 24%
COc1cccc(-n2cnc3sc(-c4ccccc4)cc3c2=O)c1 | nt | nt | -9% | -4% | 16%
CNc1nc(CC(C)=O)ns1 | 79µM* | -20% | -16% | 5% | 23%
Cc1ccc(-c2cnc(-c3ccccc3C(=O)O)o2)cc1 | 50µM* | -16% | -20% | -4% | 20%
N#Cc1ccccc1Sc1ccccc1C(=O)OCc1nnc(-c2ccccc2)o1 | 8%[12.7 µM] | -2% | ? | 2% | 31%
CCCC1C2CN(C(C)C)CC=C2C(C#N)=C(N)C1(C#N)C#N (stereo not given) | 40µM* | -8% | ? | ? | 4%
Cc1n[nH]c(=O)c2c(NC(=O)COC(=O)c3cc(F)cc(F)c3)oc(C)c12 | 45µM* | 1% | -19% | -10% | 46%
CC(=O)n1cc([C@H]2C=C(C(=O)N3CCN(Cc4ccccc4)CC3)O[C@@H](OCCCCO)C2)c2ccccc21 | ? | -35% | ? | 0% | 1%
Clc1ccc(OCCN2CCCCC2)c(Cl)c1 | 11µM* | 50µM* | 5.6µM* | 10% | 45µM*
CN(C)c1cccc(NC(=O)c2cccc3c(-c4ccc(F)c(F)c4)coc23)c1 | nt | nt | nt | 2% | nt
CCn1c(C)nnc1SCC(=O)Nc1cccc(C(F)(F)F)c1 | nt | 1% | -16% | 3% | 6%
Cc1ccc2cccc(S(=O)(=O)Nc3ccc4c(c3)OCO4)c2n1 | ? | 50µM* | ? | 14% | 20%
COc1ccc(S(=O)(=O)Nc2cc(C)c(O)cc2C(C)C)cc1 | 25µM* | 5% | -34% | 29% | 5%
CCOC(=O)c1[nH]c2ccc(OC)cc2c1NC(=S)N1CCN(c2ccccc2OC)CC1 | 79µM* | -39% | ? | 0% | -18%
O=Cc1cc2c(cc1[B-](F)(F)F)OCO2 | nt | nt | -14% | 0% | 17%
CC(C)CN1CCC(=O)N(C(CSc2ccc(Br)cc2)c2ccccc2)CC1 (stereo not given) | nt | nt | 6% | nt | 76%
Cc1cc(C)nc(-n2nc(C)c(Sc3ccc(F)cc3)c2N)n1 | 50µM* | -4% | ? | 3% | 29%
O=C1CCc2c(ccc3ccccc23)O1 | 31%[59 µM] | nt | nt | nt | nt
SMILES | G9a block | BAZ2B inh | JMJD2A Tudor inh | GLS inh | HP1b binding inh
CC(=O)Nc1ccc2c(c1)Cc1cc(N3C(=O)C=CC3=O)ccc1-2 | nt | nt | 7.1µM* | 4% | ?
Cc1cc(-c2ccccc2)nnc1NCCN1CCOCC1 | -29%[2.33 µM] | ? | 79µM* | 12% | 42%
COc1ccc(CC/C(C)=N\NC(N)=O)cc1 | 3%[59 µM] | 4% | -4% | -8% | 24%
CC[n+]1c(/C=C(\C)SC)sc2ccccc21 | 79µM* | 79µM* | ? | 8% | 34%
Cn1ccc(-c2ccccc2)n1 | 17% | 1% | -5% | 1% | 38%
O=[N+]([O-])c1cc([N+](=O)[O-])c(Oc2ccccc2F)cc1NN1CCCCC1 | nt | ? | ? | 9% | -18%
